Measured values published in PubChem BioAssay (NCATS).
A number with no mark means an inactive call.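 Rule for the calls, unless noted: active = compounds whose dose series gives a full or clear partial fitted curve of increased nuclear translocation; inconclusive = weak partial curve or effect only at the top dose; inactive = no dose-dependent translocation response.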 Inconclusive results are not listed. Residues, ends and D or L forms follow the SMILES beside them.

system: not listed separately; experiment: Stat Signaling Pathway (AID 446; active = well fitted curve in either direction with a large enough effect, not every such curve was filed as active;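 note: ME-180 cervical cancer cells given 40 pM IL-6 alongside compound; SIE-controlled beta-lactamase reporter measured as 460/530 nm FRET emission ratio; % is set by controls: 0 for no effect and ±100 for the full control effect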); details: ME-180 (cervical carcinoma) SIE beta-lactamase reporter, IL-6 stimulated, 5 h; at 7.69 µM (top of the series) unless noted
Procedure, shortened: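 IL-6/STAT signaling read in ME-180 cells via an SIE beta-lactamase reporter. Stimulus was 40 pM IL-6 (its AC50) for 5 hrs, so both activation and inhibition register.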

SMILES	activity, negative = inhibition
COC(=O)CCCC(=O)O	-4.13%
N#C[C@H]1CN[C@H](N)N[C@@H]1N	13.9%
NC(N)=N/N=C\c1ccc(O)c(C(=O)O)c1	-1.78%
O=C(O)CNCCc1ccccc1	4.05%
Oc1ccc(Cl)cc1C=Nc1cnc2ccccc2c1	-10.7%
O=C1C2[C@@H](c3ccccc3)N[C@@H](c3ccccc3)C1[C@H](c1ccccc1)N[C@H]2c1ccccc1	1.27%
O=CN1CCN(C[C@H](O)CN2CCCCC2)CC1	8.12%
CC(=O)O[C@H]1CC[C@@]2(C)[C@@H](CC[C@H]3[C@H]2CC(=O)[C@@]2(C)[C@@H]3C[C@H]3CC(C)=CC(=O)[C@H]32)C1	-1.11%
Nc1nccc(Nc2ccc(S(N)(=O)=O)cc2)n1	-5%
COc1ccc(/C=N\NC(=O)O)cc1	7.25%
Cc1ccc(N2CCN(CCC(=O)O)CC2)cc1	2.74%
O=C(O)[C@@H]1[C@@H](C(=O)NCc2ccccn2)[C@@H]2C=C[C@@H]1O2	-3.58%
O=C(O)c1ccc(C(=O)c2ccccc2)c(C(=O)O)c1	5.54%
O=C1[C@@H]2[C@@H]3C=C[C@H]([C@@H]2C(=O)N1CN1CCSCC1)[C@@H]1[C@@H]2C(=O)N(CN4CCSCC4)C(=O)[C@@H]2[C@H]31	-1.73%
O=C(NCc1cccnc1)[C@@H]1[C@@H](C(=O)O)[C@H]2CC[C@@H]1O2	11.6%
CC(=O)[C@@H](C)CCO[C@@]1(C)OCC[C@@H]1C	14.8%
O=C(O)[C@@H](Cc1c[nH]c2ccccc12)C(=O)NO	4.19%
CCCCn1cnc2c(SC)ncnc21	8.32%
Cc1cc2ccc(OC(=O)c3ccc(N=C(N)N)cc3)cc2oc1=O	-1.77%
O=C(O)CSc1cc(-c2ccccc2)nc2ccccc12	-6.65%
O=C(O)c1ccccc1CN1CCC[C@@H](C(=O)O)C1	8.09%
NS(=O)(=O)c1ccc(NCc2cnc3ccccc3n2)cc1	3.16%

molecular target: Glucocorticoid receptor (Homo sapiens) (UniProt P04150); experiment: GR-GFP Redistribution (AID 450); details: U2OS GR-GFP nuclear translocation, laser cytometry, 2 h; note: potency is the fitted concentration of half-maximal effect
Sequence (P04150 whole entry, looked up): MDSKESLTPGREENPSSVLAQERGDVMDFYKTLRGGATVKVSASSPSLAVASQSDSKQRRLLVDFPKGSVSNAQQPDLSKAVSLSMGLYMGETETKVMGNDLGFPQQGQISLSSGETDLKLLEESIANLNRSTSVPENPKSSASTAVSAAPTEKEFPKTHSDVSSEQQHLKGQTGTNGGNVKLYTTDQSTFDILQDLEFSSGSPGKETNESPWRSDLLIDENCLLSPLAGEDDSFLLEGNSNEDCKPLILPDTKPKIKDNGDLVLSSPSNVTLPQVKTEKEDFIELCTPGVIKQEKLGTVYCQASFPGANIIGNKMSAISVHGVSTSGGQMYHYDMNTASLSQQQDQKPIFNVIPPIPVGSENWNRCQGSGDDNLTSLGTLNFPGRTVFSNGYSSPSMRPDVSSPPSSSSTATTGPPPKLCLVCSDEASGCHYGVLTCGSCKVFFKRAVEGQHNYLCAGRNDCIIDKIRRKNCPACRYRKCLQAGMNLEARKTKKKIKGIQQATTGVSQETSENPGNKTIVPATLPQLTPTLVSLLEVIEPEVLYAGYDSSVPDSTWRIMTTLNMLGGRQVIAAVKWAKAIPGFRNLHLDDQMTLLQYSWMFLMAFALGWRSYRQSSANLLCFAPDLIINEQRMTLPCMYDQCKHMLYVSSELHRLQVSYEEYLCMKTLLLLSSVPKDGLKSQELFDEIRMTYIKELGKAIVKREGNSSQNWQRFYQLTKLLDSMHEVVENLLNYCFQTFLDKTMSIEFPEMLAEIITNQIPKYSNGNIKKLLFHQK

SMILES	Potency
C[C@@H](N1CCOCC1)[C@@](O)(c1ccccc1)c1ccccn1	> 46 µM
O=C(O)c1ccccc1C1c2ccccc2Oc2ccccc21	> 46 µM
C[C@@H](CS(=O)(=O)Cc1ccccc1)C(N)=O	> 46 µM
Nc1cccc2cc(S(=O)(=O)Nc3ccc(C(=O)O)cc3)ccc12	> 46 µM
Nc1c(OCC(=O)O)ccc2cc(S(=O)(=O)O)ccc12	> 46 µM
O=C(O)c1nn(-c2ccc(Cl)cc2)c2c1C(=O)c1ccccc1C2=O	> 46 µM
CN1CCCN(C)C1c1cc([N+](=O)[O-])ccc1O	> 46 µM
Cc1cc(Cl)ccc1OCC(=O)Nc1nc(N)nc(N)n1	> 46 µM
CC(=O)N[C@H](Cc1ccc(O)cc1)C(=O)O	> 46 µM
O=C(O)c1ccccc1C(=O)Nc1cc2c(cc1Br)-c1ccccc1C2=O	> 46 µM
[O-][N+]1(CC[N+]2([O-])CCCCC2)CCCCC1	> 46 µM
COc1ccc([C@H](O)c2ccccn2)cc1	> 46 µM
O=c1[nH]cc(CS(=O)(=O)Cc2c[nH]c(=O)[nH]c2=O)c(=O)[nH]1	> 46 µM
O=C(O)c1ccc(Nc2ccnc3cc(Cl)ccc23)cc1O	> 46 µM
N#CC(CC(=O)O)=C(c1ccccc1)c1ccccc1	> 46 µM
N[C@H]1[C@@H](C(=O)O)[C@H]2C=C[C@H]1C2	> 46 µM
N[C@H](CO)C(=O)NCC(=O)O (HELM PEPTIDE1{[dS].G}$$$$V2.0)	> 46 µM
COC(=O)CCCC(=O)O	> 46 µM
N#C[C@H]1CN[C@H](N)N[C@@H]1N	> 46 µM
NC(N)=N/N=C\c1ccc(O)c(C(=O)O)c1	> 46 µM

SMILES	Potency
O=C(O)CNCCc1ccccc1	> 46 µM
Oc1ccc(Cl)cc1C=Nc1cnc2ccccc2c1	> 46 µM
O=C1C2[C@@H](c3ccccc3)N[C@@H](c3ccccc3)C1[C@H](c1ccccc1)N[C@H]2c1ccccc1	> 46 µM
O=CN1CCN(C[C@H](O)CN2CCCCC2)CC1	> 46 µM
CC(=O)O[C@H]1CC[C@@]2(C)[C@@H](CC[C@H]3[C@H]2CC(=O)[C@@]2(C)[C@@H]3C[C@H]3CC(C)=CC(=O)[C@H]32)C1	> 46 µM
Nc1nccc(Nc2ccc(S(N)(=O)=O)cc2)n1	> 46 µM
COc1ccc(/C=N\NC(=O)O)cc1	> 46 µM
Cc1ccc(N2CCN(CCC(=O)O)CC2)cc1	> 46 µM
O=C(O)[C@@H]1[C@@H](C(=O)NCc2ccccn2)[C@@H]2C=C[C@@H]1O2	> 46 µM
O=C(O)c1ccc(C(=O)c2ccccc2)c(C(=O)O)c1	> 46 µM
O=C1[C@@H]2[C@@H]3C=C[C@H]([C@@H]2C(=O)N1CN1CCSCC1)[C@@H]1[C@@H]2C(=O)N(CN4CCSCC4)C(=O)[C@@H]2[C@H]31	> 46 µM
O=C(NCc1cccnc1)[C@@H]1[C@@H](C(=O)O)[C@H]2CC[C@@H]1O2	> 46 µM
CC(=O)[C@@H](C)CCO[C@@]1(C)OCC[C@@H]1C	> 46 µM
O=C(O)[C@@H](Cc1c[nH]c2ccccc12)C(=O)NO	> 46 µM
CCCCn1cnc2c(SC)ncnc21	> 46 µM
Cc1cc2ccc(OC(=O)c3ccc(N=C(N)N)cc3)cc2oc1=O	> 46 µM
O=C(O)CSc1cc(-c2ccccc2)nc2ccccc12	> 46 µM
O=C(O)c1ccccc1CN1CCC[C@@H](C(=O)O)C1	> 46 µM
NS(=O)(=O)c1ccc(NCc2cnc3ccccc3n2)cc1	> 46 µM
